In PubChem BioAssay (NCI):
This is part of a sample that, as a whole, favours compounds with a hit. Of some 79,000 tested, about 15% had one in any assay. Values without a mark were called inactive. Rule as the data show it: active = growth inhibition above about 70%; inactive = the rest.

Assay: NCI Yeast Anticancer Drug Screen. Data for the mec2-1 strain (AID 157)
Settings: S. cerevisiae mec2-1 strain, at 50.0 µM, active compounds read high
In short: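 Test agents were screened against the mec2-1 yeast strain, with defined DNA repair or cell cycle alteration. Growth was scored as inhibition against vehicle-only controls.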
`CC(C)=NNc1ccc([N+](=O)[O-])cc1[N+](=O)[O-]` showed a growth inhibition of 12.8%. With `CC1(C)Nc2cccc3c(N=Nc4ccc(N=Nc5ccccc5)c5ccccc45)ccc(c23)N1` the growth inhibition was -38.1%. With `Nc1nc2c(c(-c3nc(N)nc4c3CCc3ccccc3-4)n1)CCc1ccccc1-2` the growth inhibition was -12.6%. With `C#C[C@H]1CCCCCC1O` (stereo partly specified) the growth inhibition was 2%. `O=C(O)CCC(NC(=O)OCc1ccccc1)C(=O)O` (stereo unspecified) showed a growth inhibition of 2.55%. Compound `CCOC(=O)C(=O)C=P(c1ccccc1)(c1ccccc1)c1ccccc1` has a growth inhibition of -22.4%. With `N#CCc1ccc([N+](=O)[O-])cc1` the growth inhibition was 8.3%. With `Cc1cc2nc(CC(=O)c3ccccc3)c(=O)[nH]c2cc1C` the growth inhibition was 0.95%. With `Oc1ccccc1O` the growth inhibition was 6.7%. Compound `CC(=O)Nc1c(C)cc(C)cc1C` has a growth inhibition of -0.35%. `N#Cc1ccc(OC(=O)Nc2ccc(Cl)c(Cl)c2)cc1` gave a growth inhibition of -4.4%. `CC(C)C(C#N)(C(C)C)C(C)C` gave a growth inhibition of 15.4%. For `CN(C)/N=C/c1ccccc1O`, the growth inhibition was 4%. Compound `COc1cc([C@@H]2c3cc4c(cc3[C@H](O)[C@H]3COC(=O)[C@H]23)OCO4)cc(OC)c1OC` has a growth inhibition of -8.55%. With `Cc1ccc(/C(C#N)=C/c2ccc3c(c2)OCO3)cc1` the growth inhibition was 25.5%. With `COC(=O)/C=C/C(=O)NC(N)=O` the growth inhibition was -41.2%. `COc1cc2c(cc1O)CC[C@@H]1C2CC[C@@]2(C)C1CC[C@@H]2O` (stereo partly specified) gave a growth inhibition of -13.4%. `COc1ccc2c(c1)CCc1c-2n[nH]c1-c1[nH]nc2c1CCc1cc(OC)ccc1-2` gave a growth inhibition of 0.35%. Work on `C/C(=N/NC(N)=O)c1ccco1` yielded a growth inhibition of -1.05%. Compound `c1cc2cccc3c4cccc5cccc(c(c1)c23)c54` has a growth inhibition of -22.6%. For `S=C(Nc1ccccc1)N1CCCCC1`, the growth inhibition was 1.25%. `COc1ccc(C)cc1OC` gave a growth inhibition of 12.9%. Work on `CCN(CC)C(=O)/C=C(/C)c1ccccc1` yielded a growth inhibition of -2.65%. For `O=C(N/N=C/c1ccccc1O)Nc1nn[nH]n1`, the growth inhibition was -10.2%. With `CSC(=N\N=C\c1ccc(N(C)C)cc1)/N=C/N(C)C` the growth inhibition was -8.15%. In the case of `CC(=O)Nc1ccc(NC(C)=O)c2c1C(=O)c1ccccc1C2=O`, the growth inhibition was -24.1%. In the case of `O=C(Nc1ccccc1C(=O)NCC1CC1)c1cccs1`, the growth inhibition was -29.9%. `O=C(Cc1nc2ccc([N+](=O)[O-])cc2nc1CC(=O)c1cccnc1)c1cccnc1` gave a growth inhibition of 10.5%. Work on `CSc1[nH]c(=O)ncc1F` yielded a growth inhibition of 4.1%. For `O=c1[nH]n(-c2ccccc2)c(=O)cc1Cl`, the growth inhibition was 2.25%. In the case of `COc1ccc(-c2cc(-c3cc(-c4ccc(OC)cc4)nc(N)n3)nc(N)n2)cc1`, the growth inhibition was 4.45%. Work on `NC(=O)c1ccc(N=C(N)N=C(N)N)cc1` yielded a growth inhibition of -15.6%. With `OCCN1CCOCC1` the growth inhibition was -2.05%. Work on `CC(=O)OCC1CCCO1` (stereo unspecified) yielded a growth inhibition of -9.45%. `CCCCNC(=O)C(=O)NCCCC` gave a growth inhibition of 7.2%. With `CCOC(=O)/C(C#N)=C/c1cccc(C)c1` the growth inhibition was 22.8%. Work on `O=C(O)CNC(=O)c1ccccc1` yielded a growth inhibition of -4.45%. In the case of `c1ccc(CN2COc3c(ccc4c3OCN(Cc3ccccc3)C4)C2)cc1`, the growth inhibition was 20.8%.

Assay: NCI Yeast Anticancer Drug Screen. Data for the sgs1 mgt1 strain (AID 161);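 also: 0% = growth of cultures given vehicle only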
Settings: S. cerevisiae sgs1 mgt1 strain, at 50.0 µM, active compounds read high
In short: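 Genetically altered yeast, compound exposure, growth inhibition relative to vehicle.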
`CC(C)=NNc1ccc([N+](=O)[O-])cc1[N+](=O)[O-]` showed a growth inhibition of 8.3%. `CC1(C)Nc2cccc3c(N=Nc4ccc(N=Nc5ccccc5)c5ccccc45)ccc(c23)N1` gave a growth inhibition of -27%. In the case of `Nc1nc2c(c(-c3nc(N)nc4c3CCc3ccccc3-4)n1)CCc1ccccc1-2`, the growth inhibition was -25.1%. Work on `C#C[C@H]1CCCCCC1O` (stereo partly specified) yielded a growth inhibition of -1.35%. Work on `O=C(O)CCC(NC(=O)OCc1ccccc1)C(=O)O` (stereo unspecified) yielded a growth inhibition of -8.45%. `CCOC(=O)C(=O)C=P(c1ccccc1)(c1ccccc1)c1ccccc1` gave a growth inhibition of -21.9%. For `N#CCc1ccc([N+](=O)[O-])cc1`, the growth inhibition was -13.5%. `Cc1cc2nc(CC(=O)c3ccccc3)c(=O)[nH]c2cc1C` showed a growth inhibition of 13.3%. For `Oc1ccccc1O`, the growth inhibition was 8.85%. For `CC(=O)Nc1c(C)cc(C)cc1C`, the growth inhibition was -6.4%. `N#Cc1ccc(OC(=O)Nc2ccc(Cl)c(Cl)c2)cc1` showed a growth inhibition of 20.9%. Compound `CC(C)C(C#N)(C(C)C)C(C)C` has a growth inhibition of 4%. For `CN(C)/N=C/c1ccccc1O`, the growth inhibition was -16.9%. `COc1cc([C@@H]2c3cc4c(cc3[C@H](O)[C@H]3COC(=O)[C@H]23)OCO4)cc(OC)c1OC` gave a growth inhibition of 9.05%. With `Cc1ccc(/C(C#N)=C/c2ccc3c(c2)OCO3)cc1` the growth inhibition was 26.3%. With `COC(=O)/C=C/C(=O)NC(N)=O` the growth inhibition was -22.1%. In the case of `COc1cc2c(cc1O)CC[C@@H]1C2CC[C@@]2(C)C1CC[C@@H]2O` (stereo partly specified), the growth inhibition was -15.2%. In the case of `COc1ccc2c(c1)CCc1c-2n[nH]c1-c1[nH]nc2c1CCc1cc(OC)ccc1-2`, the growth inhibition was -11.2%. Compound `C/C(=N/NC(N)=O)c1ccco1` has a growth inhibition of -3.55%. In the case of `c1cc2cccc3c4cccc5cccc(c(c1)c23)c54`, the growth inhibition was -17.9%. Compound `S=C(Nc1ccccc1)N1CCCCC1` has a growth inhibition of -10.2%. Work on `COc1ccc(C)cc1OC` yielded a growth inhibition of 1.3%. `CCN(CC)C(=O)/C=C(/C)c1ccccc1` gave a growth inhibition of -22.2%. Compound `O=C(N/N=C/c1ccccc1O)Nc1nn[nH]n1` has a growth inhibition of 16.1%. Work on `CSC(=N\N=C\c1ccc(N(C)C)cc1)/N=C/N(C)C` yielded a growth inhibition of 6.05%. For `CC(=O)Nc1ccc(NC(C)=O)c2c1C(=O)c1ccccc1C2=O`, the growth inhibition was -10.3%. Work on `O=C(Nc1ccccc1C(=O)NCC1CC1)c1cccs1` yielded a growth inhibition of 3.4%. With `O=C(Cc1nc2ccc([N+](=O)[O-])cc2nc1CC(=O)c1cccnc1)c1cccnc1` the growth inhibition was -1.35%. Compound `CSc1[nH]c(=O)ncc1F` has a growth inhibition of 3.2%. For `O=c1[nH]n(-c2ccccc2)c(=O)cc1Cl`, the growth inhibition was -4%. In the case of `COc1ccc(-c2cc(-c3cc(-c4ccc(OC)cc4)nc(N)n3)nc(N)n2)cc1`, the growth inhibition was -20.8%. `NC(=O)c1ccc(N=C(N)N=C(N)N)cc1` gave a growth inhibition of -20%. `OCCN1CCOCC1` gave a growth inhibition of 1.4%. For `CC(=O)OCC1CCCO1` (stereo unspecified), the growth inhibition was -21.1%. Compound `CCCCNC(=O)C(=O)NCCCC` has a growth inhibition of 4.6%. Compound `CCOC(=O)/C(C#N)=C/c1cccc(C)c1` has a growth inhibition of -25.2%. With `O=C(O)CNC(=O)c1ccccc1` the growth inhibition was -25.6%. In the case of `c1ccc(CN2COc3c(ccc4c3OCN(Cc3ccccc3)C4)C2)cc1`, the growth inhibition was 23.1%.
